“And” between values parts separate entries of the source, which are not always exact repeats. Equal values may be shown once. The panel holds about 83,000 compounds, 20% with a hit somewhere; the sample as a whole holds those more often.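 The test compound was applied at a single concentration to cells in 96-well plates for 48 hours, and percent growth was recorded.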 The source made the active and inactive calls. Rule for the calls: active = growth percent below 10; inactive = the rest.

Some test systems named below: SR leukemia; RPMI-8226 leukemia; OVCAR-8 ovarian; OVCAR-5 ovarian; OVCAR-4 ovarian; IGROV1 ovarian; OVCAR-3 ovarian; HS 578T breast; NCI/ADR-RES ovarian; SK-OV-3 ovarian.
What all share (assay): NCI-60 one-dose screen, 48 h (100 = growth as untreated, 0 = no growth, -100 = all killed)
Common to all, as to details: 10 µM unless noted

Regarding `CCOC(=O)C(CNc1ccccc1)C(=O)OCC`, the growth in the experiment with SR leukemia was 97% (inactive); in the experiment on RPMI-8226 leukemia, 95.1% (inactive); with OVCAR-8 ovarian, 98.2% (inactive); in the experiment on OVCAR-5 ovarian, 102% (inactive); in the experiment with OVCAR-4 ovarian, 107% (inactive); in the experiment with IGROV1 ovarian it was 101% (inactive). Moreover, the figures for the growth in the experiment on OVCAR-3 ovarian, in the experiment with HS 578T breast and in the experiment with NCI/ADR-RES ovarian were 105% (inactive), 109% (inactive) and 103% (inactive), respectively.

In the case of `Nc1nc2ncc(CNc3ccc(C(=O)N[C@@H](CCc4nn[nH]n4)C(=O)O)cc3)nc2c(=O)[nH]1`, the growth was 95.6% (inactive) in the experiment with SR leukemia; 106% (inactive) and 95.5% (inactive) in the experiment on RPMI-8226 leukemia; 106% (inactive) and 90.2% (inactive) with OVCAR-8 ovarian; 88.3% (inactive) and 103% (inactive) in the experiment with OVCAR-5 ovarian; 100% (inactive) and 116% (inactive) in the experiment on OVCAR-4 ovarian; 103% (inactive) and 104% (inactive) in the experiment on SK-OV-3 ovarian. Further, the growth with IGROV1 ovarian is 99.6% (inactive) and 106% (inactive); in the experiment with OVCAR-3 ovarian, 98.6% (inactive) and 113% (inactive); in the experiment on HS 578T breast, 110% (inactive) and 95.3% (inactive); in the experiment with NCI/ADR-RES ovarian, 103% (inactive) and 101% (inactive).

`CCOC(=O)c1c(C)oc(C)c(C(=O)OCC)c1=O`: the growth was 118% (inactive) and 85% (inactive) in the experiment on SR leukemia; 85.9% (inactive) and 94.5% (inactive) in the experiment with RPMI-8226 leukemia; 104% (inactive) and 102% (inactive) in the experiment on OVCAR-8 ovarian; 114% (inactive) in the experiment with OVCAR-5 ovarian; 105% (inactive) and 94.6% (inactive) in the experiment with OVCAR-4 ovarian; 97.8% (inactive) and 95.3% (inactive) in the experiment on SK-OV-3 ovarian. Besides, the growth was 114% (inactive) and 94.7% (inactive) with IGROV1 ovarian; 105% (inactive) and 127% (inactive) with OVCAR-3 ovarian; 109% (inactive) in the experiment with HS 578T breast; 108% (inactive) in the experiment on NCI/ADR-RES ovarian.

Regarding `COc1ccccc1C(C)=O`, the growth in the experiment with SR leukemia is 95.8% (inactive) and 86% (inactive); with RPMI-8226 leukemia, 90.6% (inactive) and 100% (inactive); in the experiment on OVCAR-8 ovarian it was 105% (inactive) and 96.7% (inactive); in the experiment with OVCAR-5 ovarian, 117% (inactive) and 106% (inactive); in the experiment on OVCAR-4 ovarian it was 111% (inactive) and 105% (inactive); in the experiment with SK-OV-3 ovarian it was 103% (inactive) and 102% (inactive). Also, the growth was 119% (inactive) and 109% (inactive) with IGROV1 ovarian; 106% (inactive) and 110% (inactive) with OVCAR-3 ovarian; 88.2% (inactive) in the experiment with HS 578T breast; 106% (inactive) and 113% (inactive) in the experiment on NCI/ADR-RES ovarian.

Take `C[N+](C)(C)CN1C(=O)c2ccccc2C1=O`: the growth in the experiment on SR leukemia is 83.8% (inactive); in the experiment with RPMI-8226 leukemia it was 106% (inactive); in the experiment with OVCAR-8 ovarian, 97.4% (inactive); with OVCAR-5 ovarian it was 105% (inactive); in the experiment with OVCAR-4 ovarian, 101% (inactive); with SK-OV-3 ovarian, 98.1% (inactive). The growth was 109% (inactive) in the experiment with OVCAR-3 ovarian, 103% (inactive) with HS 578T breast and 112% (inactive) in the experiment on NCI/ADR-RES ovarian.

For the molecule `c1ccc(NCc2ccc3c(c2)OCO3)cc1`, the growth in the experiment with SR leukemia was 92.5% (inactive) and 92.2% (inactive); with RPMI-8226 leukemia, 99.6% (inactive) and 93.7% (inactive); with OVCAR-8 ovarian, 98.1% (inactive); with OVCAR-5 ovarian, 110% (inactive) and 98% (inactive); in the experiment on OVCAR-4 ovarian, 106% (inactive) and 108% (inactive); in the experiment on IGROV1 ovarian, 118% (inactive) and 102% (inactive). Moreover, the growth in the experiment on OVCAR-3 ovarian is 103% (inactive) and 105% (inactive); in the experiment with HS 578T breast it was 109% (inactive) and 104% (inactive); with NCI/ADR-RES ovarian, 106% (inactive) and 105% (inactive).

For `CCC(=O)C(CC)c1cccc(OC)c1` (stereo not given), the growth with SR leukemia was 96.7% (inactive); in the experiment with RPMI-8226 leukemia, 101% (inactive); in the experiment on OVCAR-8 ovarian it was 105% (inactive); in the experiment with OVCAR-5 ovarian, 115% (inactive); in the experiment on OVCAR-4 ovarian it was 105% (inactive); in the experiment on SK-OV-3 ovarian, 121% (inactive). Further, the growth in the experiment with IGROV1 ovarian was 107% (inactive); in the experiment on OVCAR-3 ovarian it was 117% (inactive); with HS 578T breast, 106% (inactive); in the experiment on NCI/ADR-RES ovarian it was 101% (inactive).

`O=[N+]([O-])c1ccc2nc3c4ccccc4c4ccccc4c3nc2c1`: the growth in the experiment on SR leukemia is 56.6% (inactive); in the experiment with RPMI-8226 leukemia, 59.4% (inactive); in the experiment with OVCAR-8 ovarian it was 65.9% (inactive); with OVCAR-5 ovarian, 91.7% (inactive); with OVCAR-4 ovarian it was 8.96% (active); in the experiment on IGROV1 ovarian it was 58.8% (inactive). In addition, the growth is 72.9% (inactive) with OVCAR-3 ovarian, 79.9% (inactive) with HS 578T breast and 58.9% (inactive) with NCI/ADR-RES ovarian.

For the molecule `Nc1ncnc2c1ncn2C1CC(O)C(CO)O1` (stereo not given), the growth in the experiment on SR leukemia is 110% (inactive) and 95% (inactive); with RPMI-8226 leukemia, 102% (inactive) and 105% (inactive); with OVCAR-8 ovarian it was 102% (inactive) and 109% (inactive); in the experiment on OVCAR-5 ovarian it was 103% (inactive) and 116% (inactive); in the experiment on OVCAR-4 ovarian, 113% (inactive) and 107% (inactive); in the experiment on SK-OV-3 ovarian it was 105% (inactive) and 110% (inactive). Also, the growth in the experiment on IGROV1 ovarian was 116% (inactive); with OVCAR-3 ovarian, 127% (inactive) and 109% (inactive); in the experiment with HS 578T breast, 107% (inactive) and 153% (inactive); in the experiment on NCI/ADR-RES ovarian, 104% (inactive) and 113% (inactive).

As to `CC(C)(O)Cn1cc(-c2ccc3nc(OC4CC4)ccc3c2)c2c(N)ncnc21`, the growth in the experiment with SR leukemia was 49.9% (inactive) and 21% (inactive); in the experiment with RPMI-8226 leukemia it was 55.3% (inactive) and 39.9% (inactive); in the experiment with OVCAR-8 ovarian it was 90.2% (inactive) and 63.6% (inactive); in the experiment with OVCAR-5 ovarian it was 84.7% (inactive) and 48.4% (inactive); with OVCAR-4 ovarian it was 96.3% (inactive) and 63.1% (inactive); in the experiment on SK-OV-3 ovarian, 83.4% (inactive) and 57.9% (inactive). Further, the growth in the experiment on IGROV1 ovarian is 74% (inactive) and 42.2% (inactive); in the experiment with OVCAR-3 ovarian, 109% (inactive) and 69.8% (inactive); in the experiment on HS 578T breast, 71.1% (inactive) and 31.9% (inactive); in the experiment on NCI/ADR-RES ovarian, 94.9% (inactive) and 67.1% (inactive).

In the case of `COc1cc(C(=O)N/N=C/c2ccc(N(C)C)cc2)cc(OC)c1OC`, the growth in the experiment with SR leukemia was 6.85% (active); in the experiment with RPMI-8226 leukemia it was 19.6% (inactive); in the experiment with OVCAR-8 ovarian it was 21.2% (inactive); in the experiment with OVCAR-5 ovarian, 44.5% (inactive); in the experiment on OVCAR-4 ovarian, 61.7% (inactive); in the experiment with SK-OV-3 ovarian, 10.9% (inactive). The growth was -11.7% (active) with OVCAR-3 ovarian, 46.4% (inactive) in the experiment with HS 578T breast and -40.1% (active) in the experiment on NCI/ADR-RES ovarian.

With `Cc1cc(-c2ccc(NS(=O)(=O)c3ccccc3)c(C)c2)ccc1NS(=O)(=O)c1ccccc1`, the growth was 49.2% (inactive) and 59.7% (inactive) in the experiment on SR leukemia; 53.7% (inactive) and 66.1% (inactive) with RPMI-8226 leukemia; 85.4% (inactive) and 95.8% (inactive) in the experiment on OVCAR-8 ovarian; 126% (inactive) and 111% (inactive) in the experiment with OVCAR-5 ovarian; 66.2% (inactive) and 99% (inactive) in the experiment with OVCAR-4 ovarian; 102% (inactive) and 126% (inactive) with SK-OV-3 ovarian. For the same molecule, the growth in the experiment with IGROV1 ovarian was 69.3% (inactive) and 117% (inactive); with OVCAR-3 ovarian, 90.1% (inactive) and 107% (inactive); in the experiment on HS 578T breast it was 83.4% (inactive) and 92.6% (inactive); in the experiment on NCI/ADR-RES ovarian, 86.1% (inactive) and 87.3% (inactive).

In the case of `COc1ccccc1/C=N\N=C(N/N=C/c1ccccc1OC)N/N=C/c1ccccc1OC`, the growth in the experiment on SR leukemia was 19.9% (inactive) and 19.6% (inactive); in the experiment with RPMI-8226 leukemia it was 26.7% (inactive) and -8.79% (active); in the experiment with OVCAR-8 ovarian it was 69% (inactive) and 23.3% (inactive); with OVCAR-5 ovarian it was 94.6% (inactive) and 52.1% (inactive); with OVCAR-4 ovarian, 29.2% (inactive); in the experiment on SK-OV-3 ovarian, 73.7% (inactive) and 49.8% (inactive). Further, the growth in the experiment on IGROV1 ovarian is 87.7% (inactive) and 26.3% (inactive); in the experiment with OVCAR-3 ovarian, -6.91% (active) and 19.3% (inactive); with HS 578T breast it was 99.5% (inactive) and 33.8% (inactive); with NCI/ADR-RES ovarian, 45.4% (inactive) and 19.1% (inactive).

With `CC(C)Cc1ccc(C(C)C(=O)NCc2ccc(Cn3c(=O)sn(CCCI)c3=O)cc2)cc1` (stereo not given), the growth with SR leukemia is 56.4% (inactive) and 2.84% (active); in the experiment with RPMI-8226 leukemia, 96.5% (inactive) and -19.8% (active); with OVCAR-8 ovarian, 96.3% (inactive) and -30.2% (active); with OVCAR-5 ovarian, 103% (inactive) and -58.1% (active); in the experiment with OVCAR-4 ovarian it was 84.9% (inactive) and -53.2% (active); with SK-OV-3 ovarian, 70.9% (inactive). The growth in the experiment on IGROV1 ovarian was 88.2% (inactive) and -82.1% (active); in the experiment with OVCAR-3 ovarian it was 92.7% (inactive) and -86% (active); in the experiment on HS 578T breast it was 92.1% (inactive) and -1.05% (active); in the experiment on NCI/ADR-RES ovarian, 106% (inactive) and -18.5% (active).

As for `CC(C)Cc1ccc(C(C)C(=O)NCc2ccc(Cn3c(=O)sn(CCCCl)c3=O)cc2)cc1` (stereo not given), the growth with SR leukemia is 108% (inactive) and 3.82% (active); with RPMI-8226 leukemia it was 99.8% (inactive) and -30.9% (active); in the experiment on OVCAR-8 ovarian, 94.5% (inactive) and -3.85% (active); with OVCAR-5 ovarian it was 105% (inactive) and -52.9% (active); in the experiment on OVCAR-4 ovarian it was 79.8% (inactive) and -94.2% (active); in the experiment on SK-OV-3 ovarian, 107% (inactive) and 69.5% (inactive). The growth in the experiment on IGROV1 ovarian was 99.3% (inactive) and -79.1% (active); in the experiment on OVCAR-3 ovarian, 98.2% (inactive) and -83.4% (active); in the experiment with HS 578T breast it was 106% (inactive) and -11% (active); in the experiment on NCI/ADR-RES ovarian, 99.4% (inactive) and -32.1% (active).

With `N#CC(C#N)=C/C=C/c1cccc([N+](=O)[O-])c1`, the growth with SR leukemia was -3.67% (active) and 3.74% (active); in the experiment on RPMI-8226 leukemia it was -16.2% (active) and -9.65% (active); with OVCAR-8 ovarian, -22.1% (active) and -35.4% (active); in the experiment on OVCAR-5 ovarian it was 23.1% (inactive) and -10.2% (active); in the experiment on OVCAR-4 ovarian, 31.9% (inactive) and 21.2% (inactive); with SK-OV-3 ovarian it was 55.6% (inactive) and 35.8% (inactive). In addition, the growth in the experiment on IGROV1 ovarian is 24% (inactive) and -7.91% (active); with OVCAR-3 ovarian it was -9.85% (active) and -42.4% (active); with HS 578T breast, -9.4% (active) and -4.55% (active); in the experiment with NCI/ADR-RES ovarian, 5.66% (active) and -10.2% (active).

These data come from PubChem BioAssay (NCI).
